According to PubChem BioAssay (NCI):
Several values for one entry are separate records, joined by “and”; a condition that tells them apart may be missing. Equal entries are not always repeated. About 79,000 compounds went through this panel and 15% of them were active in at least one assay; those are over-represented in the sample as a whole. Unmarked numbers belong to inactive results. Activity calls are given as the source filed them. Rule as the data show it: active = growth inhibition above about 70%; inactive = the rest.

Assay: NCI Yeast Anticancer Drug Screen. Data for the sgs1 mgt1 strain (AID 161);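 also: 0% = growth of cultures given vehicle only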
Conditions: S. cerevisiae sgs1 mgt1 strain, at 50.0 µM, hits give high values
How it was run: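 This yeast growth screen uses a strain with defined DNA-repair lesions; compound-treated growth is compared with vehicle-treated growth.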

Row | Structure (SMILES) | growth inhibition
1 | O=[N+]([O-])CCCCl | -3.05%
2 | CCCC(C)c1ccc(SOO)cc1.[Fe] (stereo not given) | -13.7%
3 | CC1(C)N=C(N)N=C(N)N1c1ccc(CCc2ccc(Cl)c(S(=O)(=O)F)c2)c(Cl)c1 | 99.3% (active)
4 | CCN(CC)C(=S)SC1C(=O)NC(=O)NC1=O | 20.1%
5 | C=C(C)[C@H]1CN[C@H](C(=O)O)[C@H]1CC(=O)O | -6.15%
6 | CC(C)=CC(=O)N(C)C1C2CN3CCC(O2)C13 (stereo not given) | 14.1%
7 | Nc1ccc([N+](=O)[O-])cc1[N+](=O)[O-] | -21.2%
8 | CC1C(C(=O)c2ccc(-c3ccccc3)cc2)N1C(C)(C)C (stereo not given) | 7.75%
9 | [Se]c1nc(N2CCOCC2)ncc1-c1ccccc1 | -17.2%
10 | CCCCCCC[CH2][Sn][CH2]CCCCCCC.Nc1ncnc2c1ncn2C1OC(CO)C2[OH+][OH+]C21 (stereo not given) | 9.35%
11 | CO/N=C1\CC(C)N2C(=O)C(C(C)C)NC(=O)C(NC(=O)c3c4nc5c(C(=O)NC6C(=O)NC(C(C)C)C(=O)N7C(C)CC(O)C7C(=O)N(C)CC(=O)N(C)C(C(C)C)C(=O)OC6C)ccc(C)c5oc-4c(C)c(=O)c3N)C(CO)OC(=O)C(C)N(C)C(=O)CN(C)C(=O)C12 (stereo not given) | 9.35%
12 | O=P(Oc1ccccc1)(Oc1ccccc1)N(CCCl)CCCl | -8.35%
13 | O=C(O)C1C2C=Cc3ccccc3C21 (stereo not given) | -11.3%
14 | CC(NC1=NCCO1)c1ccco1 (stereo not given) | 13.2%
15 | CCOP(=O)(CSCCC1(C)NC(=O)NC1=O)OCC (stereo not given) | 23.9%
16 | CC(COC(=O)NCc1ccccc1)OC(N)=O (stereo not given) | 13.1%
17 | CC(C)(C)C1=C(Br)C(F)(C(C)(C)C)OP1(=O)c1ccccc1 (stereo not given) | 90.5% (active)
18 | O=P(Nc1ccc(Cl)cc1)(Oc1ccccc1)N(CCCl)CCCl (stereo not given) | -6.75%
19 | COc1ccc2c(c1OC)CC(N)C2O (stereo not given) | 7.8%
20 | CN1CCc2ccc(O)cc2C1 | 3.95%

Row | Structure (SMILES) | growth inhibition
21 | O=C(Cc1ccccc1)OC1CCCC1 | -7.15%
22 | O=C1NC2(CCCCC2)C(=O)N1CCCCCN(CCCl)CCCl | 2.1%
23 | Nc1cc(S(=O)(=O)F)ccc1Cl | 20.1%
24 | CCC(CO)N=Cc1ccccc1O.CCC(CO)N=Cc1ccccc1O.[Ni] (stereo not given) | 31.9%
25 | CS(=O)(=O)OC1C2CC(C1OS(C)(=O)=O)C(c1ccccc1)C2C(=O)O (stereo not given) | 31.4%
26 | CC(C)(C)C1=C(Br)C(OC(=O)C(F)(F)F)(C(C)(C)C)OP1(=O)c1ccccc1 (stereo not given) | -22.9%
27 | O=C(Cl)c1cc([N+](=O)[O-])cc([N+](=O)[O-])c1 | 45.9%
28 | COc1ccc(CCN(C)Cc2cccc(OC)c2OC)cc1OC | -3.85%
29 | O=C1C2CCN(CC2)C1Cc1ccccc1 (stereo not given) | -8.7% and 4.4%
30 | C#CC1(O)CCC(C(C)(C)C)CC1 (stereo not given) | -7.35% and -4.35% and -1.95%
31 | CC(C)OC(=S)S.[Cu+2] | -2.4%
32 | NC(N)=NCCCCCCCCCCN=C(N)N | -6.05%
33 | OC(c1ccccc1)C(NC1CCCCC1)c1ccccc1 (stereo not given) | -0.75%
34 | C1CC[N-]CC1.CC(=N\O)/C(C)=N/O.CC(=N\O)/C(C)=N/O.C[C-]=O.[Co+2] | 10.3%
35 | O=[As](O)(O)c1cc(N=Nc2ccc(-c3ccc(N=Nc4cc([As](=O)(O)O)c(O)cc4O)cc3)cc2)c(O)cc1O | 33.2%
36 | O=C(CF)NCCCl | -1.65%
37 | O=CC=O | 24.4%
38 | Nc1ccc([N+](=O)[O-])cc1Cl | 45.2%
39 | CN1CCN(C(=O)Cc2c[nH]c3ccccc23)CC1 | 2.9%
40 | CS(=O)(=O)CS(=O)(=O)OCCF | -10.6%

Assay: NCI Yeast Anticancer Drug Screen. Data for the cln2 rad14 strain (AID 165);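 also: 0% = growth equal to vehicle treated cultures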
Conditions: S. cerevisiae cln2 rad14 strain, at 50.0 µM, hits give high values
How it was run: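 Yeast carrying cln2 and rad14 alterations (cell cycle control and DNA damage repair) were exposed to compounds. Growth inhibition was measured against vehicle-treated controls.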

Row | Structure (SMILES) | growth inhibition
41 | O=[N+]([O-])CCCCl | -7.95%
42 | CCCC(C)c1ccc(SOO)cc1.[Fe] (stereo not given) | -17.5%
43 | CC1(C)N=C(N)N=C(N)N1c1ccc(CCc2ccc(Cl)c(S(=O)(=O)F)c2)c(Cl)c1 | 93.8% (active)
44 | CCN(CC)C(=S)SC1C(=O)NC(=O)NC1=O | 20.6%
45 | C=C(C)[C@H]1CN[C@H](C(=O)O)[C@H]1CC(=O)O | -19.9%
46 | CC(C)=CC(=O)N(C)C1C2CN3CCC(O2)C13 (stereo not given) | 43.9%
47 | Nc1ccc([N+](=O)[O-])cc1[N+](=O)[O-] | -8.8%
48 | CC1C(C(=O)c2ccc(-c3ccccc3)cc2)N1C(C)(C)C (stereo not given) | 23.4%
49 | [Se]c1nc(N2CCOCC2)ncc1-c1ccccc1 | 0.5%
50 | CCCCCCC[CH2][Sn][CH2]CCCCCCC.Nc1ncnc2c1ncn2C1OC(CO)C2[OH+][OH+]C21 (stereo not given) | -4%
51 | CO/N=C1\CC(C)N2C(=O)C(C(C)C)NC(=O)C(NC(=O)c3c4nc5c(C(=O)NC6C(=O)NC(C(C)C)C(=O)N7C(C)CC(O)C7C(=O)N(C)CC(=O)N(C)C(C(C)C)C(=O)OC6C)ccc(C)c5oc-4c(C)c(=O)c3N)C(CO)OC(=O)C(C)N(C)C(=O)CN(C)C(=O)C12 (stereo not given) | 20%
52 | O=P(Oc1ccccc1)(Oc1ccccc1)N(CCCl)CCCl | -11.9%
53 | O=C(O)C1C2C=Cc3ccccc3C21 (stereo not given) | -26.6%
54 | CC(NC1=NCCO1)c1ccco1 (stereo not given) | 30%
55 | CCOP(=O)(CSCCC1(C)NC(=O)NC1=O)OCC (stereo not given) | 2.65%
56 | CC(COC(=O)NCc1ccccc1)OC(N)=O (stereo not given) | -10.3%
57 | CC(C)(C)C1=C(Br)C(F)(C(C)(C)C)OP1(=O)c1ccccc1 (stereo not given) | 90.5% (active)
58 | O=P(Nc1ccc(Cl)cc1)(Oc1ccccc1)N(CCCl)CCCl (stereo not given) | -9.4%
59 | COc1ccc2c(c1OC)CC(N)C2O (stereo not given) | 4.3%
60 | CN1CCc2ccc(O)cc2C1 | -7.5%

Row | Structure (SMILES) | growth inhibition
61 | O=C(Cc1ccccc1)OC1CCCC1 | -39%
62 | O=C1NC2(CCCCC2)C(=O)N1CCCCCN(CCCl)CCCl | -25.4%
63 | Nc1cc(S(=O)(=O)F)ccc1Cl | 35.5%
64 | CCC(CO)N=Cc1ccccc1O.CCC(CO)N=Cc1ccccc1O.[Ni] (stereo not given) | -44.1%
65 | CS(=O)(=O)OC1C2CC(C1OS(C)(=O)=O)C(c1ccccc1)C2C(=O)O (stereo not given) | 12.2%
66 | CC(C)(C)C1=C(Br)C(OC(=O)C(F)(F)F)(C(C)(C)C)OP1(=O)c1ccccc1 (stereo not given) | 30.9%
67 | O=C(Cl)c1cc([N+](=O)[O-])cc([N+](=O)[O-])c1 | -10.2%
68 | COc1ccc(CCN(C)Cc2cccc(OC)c2OC)cc1OC | -0.95%
69 | O=C1C2CCN(CC2)C1Cc1ccccc1 (stereo not given) | -4.3% and -0.15%
70 | C#CC1(O)CCC(C(C)(C)C)CC1 (stereo not given) | 7.3% and -22.6% and 7.2%
71 | CC(C)OC(=S)S.[Cu+2] | -31.6%
72 | NC(N)=NCCCCCCCCCCN=C(N)N | 8.4%
73 | OC(c1ccccc1)C(NC1CCCCC1)c1ccccc1 (stereo not given) | -24.2%
74 | C1CC[N-]CC1.CC(=N\O)/C(C)=N/O.CC(=N\O)/C(C)=N/O.C[C-]=O.[Co+2] | 23.6%
75 | O=[As](O)(O)c1cc(N=Nc2ccc(-c3ccc(N=Nc4cc([As](=O)(O)O)c(O)cc4O)cc3)cc2)c(O)cc1O | -19.7%
76 | O=C(CF)NCCCl | 9.5%
77 | O=CC=O | 21.6%
78 | Nc1ccc([N+](=O)[O-])cc1Cl | 19%
79 | CN1CCN(C(=O)Cc2c[nH]c3ccccc23)CC1 | -20.3%
80 | CS(=O)(=O)CS(=O)(=O)OCCF | -9.55%
